Whole data set: some 9,900 sequences, median “r (bound/input frequency ratio)” near 0.7, cut for the highest 2% near 6.5. This excerpt belongs to a sample that is enriched for the highest values.
B1: ENSMUSG00000028439.214|Fam219a|183:189;217:221 (ssRNA)
RNA: GGGAGUUCUACAGUCCGACGAUCGCUUCGAUAUCCGCAUGCUAUCUGGAACCUGGGUUCUGGUCCCAGCCUCGGCAUUCUCCCUGAGCUCCUAAGCAAUUCCCAGGCUUCUCUAGGGCUUCAGUUCUCACAACUGGAAAAUAAAGAGUAGCUGACAUCACCGACAGAGUCUUUUCAUACCAGAAGGAAUUUCUUCACAGGAGUUUCUGCAAAAGACUAUGACAUCACACACACUGUGGUCUCACGAGGUACCUGGAGGUCAUACUGCACGGACAUGGGAAGUACGUGAAGAUUUAUUUCGGGACUCUUGCGGUCGCACUAGUGUGGAAUUCUCGGGUGUCAAGG
B2: ENSMUSG00000004113.200|Cacna1b|94:98 (ssRNA)
RNA: GGGAGUUCUACAGUCCGACGAUCGCUUCGAUAUCCGCAUGCUACCUGAUCUCUGGCUCUGAGCAUCGUGGAUGAGGUACGGCCUCAGGAAGCAUCGGGUGGAUUGGGUGGGAGCUGCUCAGAGCAGCACGGGGGCUACACACUUAGGGACAUUGACAGUGUCCAUCAGCAUGUCAGAGAAGCAGCUGUAGUGCCCGUGUUUCUCCCUGAGUCAUGGGUUCUGAAGAAGCCAGAGCGGCACAAUGCGUGCUUGCAUGAGGCACUUUCAGCCUUUUUAAAUCUGACUCUCAGGGAUGGGAUGCCUCUCUUGCGGUCGCACUAGUGUGGAAUUCUCGGGUGUCAAGG
B3: ENSMUSG00000090935.682|Synj2bp (ssRNA)
RNA: GGGAGUUCUACAGUCCGACGAUCGCUUCGAUAUCCGCAUGCUAACUGUCAGGAGCUCUCUCUCUCUGCUUAGAAUCAUCCAGACAGCGGGCUGGUCAGCCCACAUUAAAUAAGAACAUGUGGGACUAGAAUUCAGUCAACAAUGACAUGUUUCAUCAGGUGGUUAAAAUGUACAGAUUCUGUUGGAAAUGUUCCAUGGUAUUUCAAUAGCCAGAAUGAAGAACUGGGCUAAGUCCAGAGCUCUGCUCUCUGAGCAUCUGCCCCAGAUACAGAGGCAGAGUAUGAAGUGGAACAUUGUUUUAUUCUCUUGCGGUCGCACUAGUGUGGAAUUCUCGGGUGUCAAGG
B4: ENSMUSG00000029028.246|Lrrc47|180:184 (ssRNA)
RNA: GGGAGUUCUACAGUCCGACGAUCGCUUCGAUAUCCGCAUGCUAUCCUCGUGGCAGACCCUGGACAACGCUGGUAGCUGUUCUCCAUGAGACACGGCUGCUCACAGGUCCCUUUGAGUGGCUGUGGCAAGUACUCACCUACUAAGUGUUUAGGGUGGAGCUAUCCUGUGCUCACCCUGUCUCCCCCCAGUUCCUGCUGUUCCCUCCAGCCCAGCCCAGCCCAGCACACAGAUUCAUUGAGAUUUUUGAAACUGUUUUUACAGAUUCAAGCAGAACGCCUCUUUGUUCUAAUAAAAACCCUUGGUCUCUUGCGGUCGCACUAGUGUGGAAUUCUCGGGUGUCAAGG
B5: ENSMUSG00000061578.401|Ksr2 (ssRNA)
RNA: GGGAGUUCUACAGUCCGACGAUCGCUUCGAUAUCCGCAUGCUAUUAAUGUACAGACAUCUGGAUCAAGGGAUUAAAAAAAAAAGAAUCAGUCUCUUCCCGGAGGAAGCAUCCGGGGGAAAUGUAUUCCUUCGCCCUGCAAGGAGCCAAUGGGAAGAGAGGGGACCAUAUAGUUAGAGACAUUCCCUACCCCCCGACCACUGACCCGUCCAGACCCUCGCUUCUUACAAUGCCUCUUCUUCUGCCAGACCAGCCACCUGCCCCACUAACACCAAAUGGCUUCUGUCCCUGCUUCACGUUGCAAACUCUUGCGGUCGCACUAGUGUGGAAUUCUCGGGUGUCAAGG
B6: ENSMUSG00000061578.1371|Ksr2 (ssRNA)
RNA: GGGAGUUCUACAGUCCGACGAUCGCUUCGAUAUCCGCAUGCUACUUACAUCUCUGACCCAGUGAUCUUUCUAGGGGUCUGUCACAUGUCCCAACAGGUGGACAGCUCUCCAAGUCACCAACCUGAGGAAAAUAUCCCUCCUUGUAAAAAGGCUUUCUCUUUGUAAAUGAUUCUGUUGCCUUUUUCUAAACACAAAGUAUAUAUACCUAUAAAUGCUAUAUAUAUUAUAUAUGUGUAUAUACAUAAAGACUACUUCUUGUACAGCCCUCCACGGACCUCAGGCCCACUGUUUUCUCCAUGUCUGCUCUUGCGGUCGCACUAGUGUGGAAUUCUCGGGUGUCAAGG
B7: ENSMUSG00000022095.129|Fam160b2|254:258 (ssRNA)
RNA: GGGAGUUCUACAGUCCGACGAUCGCUUCGAUAUCCGCAUGCUACAGCUGGUUCCUCUCUGGCGCCUUCUGAACCCGUCUCAGCAAGUCCGAAACACCUGGGCAGAGAGGUCAUUGACCAGGGAUGGGGGCCCUUGCCCUCUGAAUCCUGCCCAGUGCCCAGGGGUCCAGGUGGAAUGUGGUCCUGGGGACUAUAGGAACUCAAGGUACAGAUGGGACAGGGCACCCCAACUCCAAACCCCAGAAGCCUAGUGAGGCUAGGCCGAGACACAAGCAGAUAGCUCUGGCAUUGUUCUUCCAUACUCCUCUUGCGGUCGCACUAGUGUGGAAUUCUCGGGUGUCAAGG
B8: ENSMUSG00000042529.446|Kcnj12 (ssRNA)
RNA: GGGAGUUCUACAGUCCGACGAUCGCUUCGAUAUCCGCAUGCUAAGCCCAUCUGGUGCUGUGCACCUGGUCCUUGUCCAGCCGAGGGCCUGGGGGCAGAAGAACACACCAUAGGGAGGCCCUUGUAUGGGUGUCUGCCCUAUGUGAGGUCAUAGAAUGUUAAAUCUAUUUUAAACGGUGAAACUGGAGAAUUUUCAUGUUAUUUUCAAUAAUAGUGGUAUCUAAAGAUGUAGGCAACAAGACUAGACCACAUUAAAUGCAUUUUGAUCUCUUUGAAUGCUACUGUGUUGAGAUGUGCGUCUCACCUCUUGCGGUCGCACUAGUGUGGAAUUCUCGGGUGUCAAGG
B9: ENSMUSG00000022095.98|Fam160b2|79:83 (ssRNA)
RNA: GGGAGUUCUACAGUCCGACGAUCGCUUCGAUAUCCGCAUGCUAGGGGAAGCCCCCUCUUCCUGCUCUACCCUCCUGGAGGCUGUUGCAAAAUUCCCAACUGCCUCCUGGCAGAGGCCCAAACAUACCUCUGCGCCCAGGCGGGGGCAGCUGCUAACAAGAGCCCUGGCGCAGCUGCAGCCAGGGCAGGCGAGAGCCUUGGAGCUGGGUGCCAGGCUCCAGCUCCAGCUCCAGCUGGUUCCUCUCUGGCGCCUUCUGAACCCGUCUCAGCAAGUCCGAAACACCUGGGCAGAGAGGUCAUUGACCUCUUGCGGUCGCACUAGUGUGGAAUUCUCGGGUGUCAAGG
B10: ENSMUSG00000090935.122|Synj2bp|46:51;222:232 (ssRNA)
RNA: GGGAGUUCUACAGUCCGACGAUCGCUUCGAUAUCCGCAUGCUAUUCGUGAGAUACCGAAAGCAGCUUUGAAAUGCUUGCUGUCUUCCACACACACCAAUGAACUCUCUCUCUCACUCACCAUCUCUGACAUCCUCCCAUAUUCUUUCUCCUCCACAUAGCCAAUACAAGAUUUAAAGUGACUGCUUAUCACCCAAAACCCUGCUAUUCAAAAUCUCCUAUUCUAAUGGAAGAGUACAGGGGUUAUUUGAAGAAAAGCUGUGGUGCACACACACACGGGGAAGCCUUGCUUAGAAUGAAUGAGACUCUUGCGGUCGCACUAGUGUGGAAUUCUCGGGUGUCAAGG
B11: ENSMUSG00000058297.93|Spock2 (ssRNA)
RNA: GGGAGUUCUACAGUCCGACGAUCGCUUCGAUAUCCGCAUGCUAAGGGAGGGCAGGCAGCUGAAAGCUGAGCGUCCUCCCCAAAUUGGGCUGAUUUGAUAUGAAAGCCCCACCACGGUCUUGUGGUGAUGAGGCAGGACCUGUACACACAGCAAGGCUUACUAUCCGUCUCCUGACAUCCGAAGAGCUCGUCGCAGGUGUGUCUAAUGGCCCUUGGGCUGCACGUGGUUAAGCAUAGCUGUCUCUGUGGCCCAACACAAAGAGGUAAACUUACUUAAAACACAGGGGUUUUGUUGCUGUUUGUUCUCUUGCGGUCGCACUAGUGUGGAAUUCUCGGGUGUCAAGG
B12: ENSMUSG00000004113.177|Cacna1b|55:59;63:67;78:82;232:236 (ssRNA)
RNA: GGGAGUUCUACAGUCCGACGAUCGCUUCGAUAUCCGCAUGCUAGUAACUUUAAAAAAAAAGUCAACAUGUAGGAAGGUCUCCAUUUUGCAUUGUUUCACACACUUCAUACCAAUGUUCCUCAUACUUUCUACCCUGCCUGGGAUGUCCCCAAUGACCCUGGCUCCUCUGCUCAACCAAGUGCCUGAUCUCUGGCUCUGAGCAUCGUGGAUGAGGUACGGCCUCAGGAAGCAUCGGGUGGAUUGGGUGGGAGCUGCUCAGAGCAGCACGGGGGCUACACACUUAGGGACAUUGACAGUGUCCAUCUCUUGCGGUCGCACUAGUGUGGAAUUCUCGGGUGUCAAGG
B13: ENSMUSG00000042529.443|Kcnj12 (ssRNA)
RNA: GGGAGUUCUACAGUCCGACGAUCGCUUCGAUAUCCGCAUGCUAGAUGAAGCAGCUGCCCUGAGCCCAUCUGGUGCUGUGCACCUGGUCCUUGUCCAGCCGAGGGCCUGGGGGCAGAAGAACACACCAUAGGGAGGCCCUUGUAUGGGUGUCUGCCCUAUGUGAGGUCAUAGAAUGUUAAAUCUAUUUUAAACGGUGAAACUGGAGAAUUUUCAUGUUAUUUUCAAUAAUAGUGGUAUCUAAAGAUGUAGGCAACAAGACUAGACCACAUUAAAUGCAUUUUGAUCUCUUUGAAUGCUACUGUGCUCUUGCGGUCGCACUAGUGUGGAAUUCUCGGGUGUCAAGG

The binders below were run against TDP-43 (Homo sapiens, UniProt Q13148 1-414) (assay: RNA Bind-n-Seq with designed 260-mer pool; 25 mM Tris-HCl, 150 mM KCl, 3 mM MgCl2, BSA (printed 500 mg/mL), 20 units/mL SUPERase IN; pH not stated; 500 nM RNA pool, 1 h, 4 C; TDP-43 5, 50, 500 nM; high values mean tight binding). Settings: protein: recombinant; tags: SBP (GST cleaved off with PreScission; pGEX-GST-SBP).
Sequence of TDP-43 (Q13148 whole entry): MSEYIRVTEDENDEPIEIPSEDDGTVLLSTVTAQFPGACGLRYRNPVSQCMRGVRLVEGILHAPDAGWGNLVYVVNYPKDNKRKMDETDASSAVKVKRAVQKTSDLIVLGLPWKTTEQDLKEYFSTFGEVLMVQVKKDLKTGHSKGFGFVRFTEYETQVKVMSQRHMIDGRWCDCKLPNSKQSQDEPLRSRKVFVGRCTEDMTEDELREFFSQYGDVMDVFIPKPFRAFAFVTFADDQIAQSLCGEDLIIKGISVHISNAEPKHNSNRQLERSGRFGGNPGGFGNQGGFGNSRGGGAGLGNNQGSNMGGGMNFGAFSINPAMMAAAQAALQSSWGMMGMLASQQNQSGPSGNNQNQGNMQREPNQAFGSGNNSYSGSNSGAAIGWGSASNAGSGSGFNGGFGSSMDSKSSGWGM
How it was run: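 For each oligo, R gives binding as its mapped-read-normalized abundance after pulldown divided by its abundance in input. Bead-captured SBP-tagged TDP-43 (5, 50 or 500 nM) was incubated with 500 nM of an in vitro-transcribed 260-nt 3′ UTR oligo pool for 1 h at 4 °C in 25 mM Tris-HCl, 150 mM KCl, 3 mM MgCl2, BSA and SUPERase IN on streptavidin beads. Washed, biotin-eluted RNA was reverse transcribed, PCR-amplified and sequenced.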
B1 was tested, and the binding signal was 0.393 R (bound/input frequency ratio). B2 was tested, and the binding signal was 0.929 R (bound/input frequency ratio). In the case of B3, the binding signal is reported as 0.473 R (bound/input frequency ratio). For B4, the binding signal was 0.573 R (bound/input frequency ratio). For B5, the binding signal was 0.446 R (bound/input frequency ratio). With B6 the binding signal was 0.0492 R (bound/input frequency ratio). In the case of B7, the binding signal is reported as 0.357 R (bound/input frequency ratio). In the case of B8, the binding signal is reported as 1.1 R (bound/input frequency ratio). In the case of B9, the binding signal is reported as 0.706 R (bound/input frequency ratio). In the case of B10, the binding signal is reported as 2.71 R (bound/input frequency ratio). In the case of B11, the binding signal is reported as 0.528 R (bound/input frequency ratio). B12 was tested, and the binding signal was 0.533 R (bound/input frequency ratio). In the case of B13, the binding signal is reported as 1.32 R (bound/input frequency ratio).

Reference: paper PMC12864922, “TDP-43 directly inhibits mRNA accumulation in neurites through modulation of mRNA stability”
